Source: the supplement of paper PMC12669032
A number with no mark means an inactive call.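 Rule for the calls: active = AUC reduced over 20% with Padj below 0.05 in at least 2 of 3 replicates; inactive = otherwise.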

How the values were obtained:
Assay in all cases: growth AUC relative to DMSO control (median of replicates) (fraction); higher = more growth (less inhibition), active = hit call of the paper
Details in all cases: 20 µM; 24 h
Akkermansia muciniphila = test system: Akkermansia muciniphila
Outline: (§1)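 Gut bacterial monocultures were grown anaerobically at 37 °C in mGAM from a starting OD600 of 0.05 with 20 µM compound (1% DMSO), in round-bottom 96-well plates under pierced gas-permeable seals, and OD600 was read hourly for 24 h. With the minimum OD set to 0, area under the growth curve was normalised to the plate median of solvent-only wells, or to row and column medians on the industrial chemical plate. Each value is the median of three biological replicates grown on separate days.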

Bacteroides caccae = test system: Bacteroides caccae
Outline: as §1

Bacteroides clarus = test system: Bacteroides clarus
Outline: as §1

Bacteroides dorei = test system: Bacteroides dorei
Outline: as §1

Bacteroides stercoris = test system: Bacteroides stercoris
Outline: as §1

[1] = test system: Bacteroides thetaiotaomicron
Outline: as §1

Bacteroides uniformis = test system: Bacteroides uniformis
Outline: as §1

[2] = test system: Bifidobacterium longum subsp. longum
Outline: as §1

Clostridium difficile = test system: Clostridium difficile
Outline: as §1

Collinsella aerofaciens = test system: Collinsella aerofaciens
Outline: as §1

Coprococcus comes = test system: Coprococcus comes
Outline: as §1

Escherichia coli ED1a = test system: Escherichia coli ED1a
Outline: as §1

Escherichia coli IAI1 = test system: Escherichia coli IAI1
Outline: as §1

Eubacterium rectale = test system: Eubacterium rectale
Outline: as §1

[3] = test system: Fusobacterium nucleatum subsp. animalis
Outline: as §1

Lactobacillus gasseri = test system: Lactobacillus gasseri
Outline: as §1

Lactobacillus paracasei = test system: Lactobacillus paracasei
Outline: as §1

Odoribacter splanchnicus = test system: Odoribacter splanchnicus
Outline: as §1

[4] = test system: Parabacteroides distasonis
Outline: as §1

Parabacteroides merdae = test system: Parabacteroides merdae
Outline: as §1

Row | Structure (SMILES) | growth AUC (Akkermansia muciniphila) | growth AUC (Bacteroides caccae) | growth AUC (Bacteroides clarus) | growth AUC (Bacteroides dorei) | growth AUC (Bacteroides stercoris) | growth AUC [1] | growth AUC (Bacteroides uniformis) | growth AUC [2] | growth AUC (Clostridium difficile) | growth AUC (Collinsella aerofaciens) | growth AUC (Coprococcus comes) | growth AUC (Escherichia coli ED1a) | growth AUC (Escherichia coli IAI1) | growth AUC (Eubacterium rectale) | growth AUC [3] | growth AUC (Lactobacillus gasseri) | growth AUC (Lactobacillus paracasei) | growth AUC (Odoribacter splanchnicus) | growth AUC [4] | growth AUC (Parabacteroides merdae)
1 | CC(Oc1ccc(Oc2ncc(C(F)(F)F)cc2Cl)cc1)C(=O)O (stereo not given) | 1.02 | 0.974 | 0.957 | 0.954 | 0.979 | 0.975 | 0.943 | 0.93 | 1.01 | 0.967 | 0.99 | 1.02 | 0.987 | 0.977 | 1.01 | 0.922 | 0.876 | 1.04 | 0.978 | 0.976
2 | CC(Oc1ccc(Oc2ccc(C(F)(F)F)cn2)cc1)C(=O)O (stereo not given) | 1.17 | 0.992 | 1.02 | 0.943 | 1.04 | 1.01 | 0.899 | 1.05 | 0.917 | 0.941 | 1.01 | 0.995 | 0.996 | 1.12 | 0.915 | 0.839 | 0.969 | 0.766 (active) | 0.72 | 0.993
3 | COC(=O)NCc1cc(/C(C)=N\OCc2cccc(C)n2)ccc1Cl | 1.07 | 0.936 | 0.984 | 0.949 | 0.939 | 0.995 | 0.902 | 1.03 | 0.968 | 0.969 | 1.05 | 0.979 | 0.995 | 1.08 | 0.934 | 0.893 | 0.969 | 1 | 0.772 | 0.947
4 | CCCCC(CC)COC(=O)c1ccccc1C(=O)OCC(CC)CCCC (stereo not given) | 1.03 | 0.989 | 0.993 | 0.963 | 0.898 | 0.993 | 1.03 | 0.984 | 0.977 | 0.888 | 0.999 | 0.983 | 0.977 | 1.02 | 1 | 0.892 | 1.07 | 1.1 | 0.985 | 0.965
5 | Cc1ccc2nc3sc(=O)sc3nc2c1 | 1.04 | 0.982 | 1.01 | 0.985 | 0.879 | 1 | 1.04 | 1.07 | 1.02 | 0.982 | 0.964 | 0.969 | 0.948 | 1.02 | 1.04 | 0.915 | 0.954 | 1.14 | 0.924 | 0.954
6 | Cc1occc1C(=O)Nc1ccccc1 | 0.899 | 1 | 0.958 | 1.04 | 0.952 | 1.02 | 1 | 1.02 | 1.05 | 0.959 | 0.977 | 0.966 | 0.953 | 1.16 | 0.933 | 0.973 | 0.925 | 0.985 | 0.971 | 0.998
7 | O=c1oc2ccccc2c(O)c1C1CCCc2ccccc21 (stereo not given) | 1.15 | 0.938 | 0.916 | 0.926 | 1.09 | 0.796 (active) | 0.701 (active) | 1.09 | 1.02 | 1 | 0.966 | 1.04 | 1.04 | 1.08 | 1.05 | 1 | 0.894 | 0.959 | 0.805 | 0.994
8 | Nc1c(Cl)c(F)nc(OCC(=O)O)c1Cl | 0.886 | 1.01 | 0.968 | 1.01 | 0.999 | 0.991 | 0.955 | 0.917 | 1.01 | 0.97 | 0.99 | 0.992 | 1.03 | 0.918 | 0.971 | 1.11 | 1.16 | 1 | 0.972 | 1.01
9 | CC(C)(C)C(O)C(Oc1ccc(Cl)cc1)n1cncn1 (stereo not given) | 0.947 | 0.985 | 0.996 | 1 | 1.17 | 0.986 | 1.04 | 0.943 | 1.08 | 1.03 | 0.998 | 1.01 | 1.02 | 0.97 | 1.07 | 1.02 | 1.04 | 1.03 | 1.02 | 0.998
10 | NCCO.O=C(O)c1nc(Cl)ccc1Cl | 1.02 | 1.01 | 1.04 | 0.987 | 1.02 | 1.04 | 1 | 1.04 | 1 | 1.02 | 1.05 | 1.01 | 1.01 | 0.912 | 1.04 | 0.979 | 1.02 | 1.02 | 1.02 | 1.01
11 | CCc1cccc(C)c1N(C(=O)CCl)C(C)COC (stereo not given) | 1.03 | 0.884 | 1.01 | 0.995 | 1.26 | 1 | 0.935 | 1.07 | 0.979 | 1.02 | 1.03 | 1.02 | 0.983 | 1.02 | 1.1 | 1.04 | 1.02 | 0.972 | 1.03 | 0.991
12 | C=CCC1=C(C)C(OC(=O)[C@@H]2[C@@H](C=C(C)C)C2(C)C)CC1=O (stereo not given in full) | 1.01 | 0.983 | 1.02 | 1.05 | 1.08 | 0.96 | 1.01 | 1 | 1.04 | 1.03 | 1.03 | 1.01 | 0.988 | 0.919 | 1 | 0.962 | 0.968 | 1.07 | 0.9 | 0.999
13 | CNC(=O)CSP(=O)(OC)OC | 1.07 | 1.03 | 1.02 | 1.03 | 1.04 | 0.997 | 1.01 | 1.06 | 1.03 | 1.03 | 1.04 | 1.01 | 1.03 | 1.01 | 1.04 | 1.06 | 1.05 | 1.05 | 1.02 | 1.01
14 | CCCCc1c(C)nc(NCC)nc1OS(=O)(=O)N(C)C | 1.07 | 1.01 | 0.967 | 0.909 | 0.895 | 0.944 | 0.901 | 0.996 | 1.01 | 0.977 | 0.996 | 0.987 | 1.01 | 1.16 | 0.968 | 0.931 | 0.987 | 0.891 | 0.598 (active) | 0.906
15 | N#CCNC(=O)c1cnccc1C(F)(F)F | 0.888 | 1.01 | 0.959 | 1 | 0.966 | 0.988 | 0.99 | 0.961 | 0.99 | 1.01 | 0.993 | 1.01 | 0.961 | 0.97 | 0.991 | 1.06 | 0.974 | 1.02 | 1.02 | 1.03
16 | CCNc1nc(Cl)nc(NC(C)(C)C)n1 | 1.01 | 0.987 | 0.977 | 0.978 | 0.996 | 0.967 | 1 | 1.01 | 0.977 | 0.971 | 0.995 | 0.977 | 1.01 | 1.07 | 0.975 | 0.947 | 1.03 | 1.01 | 0.992 | 0.979
17 | CCCN(CCOc1c(Cl)cc(Cl)cc1Cl)C(=O)n1ccnc1 | 1.05 | 0.886 | 0.967 | 0.941 | 1.14 | 0.869 | 0.836 | 0.89 | 0.982 | 1.02 | 0.487 (active) | 1.01 | 1.01 | 0.591 (active) | 1 | 1.11 | 1.17 | 0.94 | 0.871 | 0.843
